We go through twelve compounds from PubChem BioAssay (EPA / NIEHS).

Values joined by “and” are separate entries in the source; they are usually repeats but may differ in a detail not shown here. Identical values can stand only once. Results filed as inconclusive are left out. Where a structure was tested more than once in an assay, its records may differ in their call. Active and inactive are the calls of the source. How the source made its calls, unless noted: active means hit-call score of the fitted dose curve at least 0.9, where 1 is the maximum; inconclusive means response in the unintended direction; inactive means score below 0.9.

For experiment [1], the system named is zebrafish Estrogen Receptor (ER2b), gene 317733. The experiment can be described thus: ATG_zfER2b_XSP2: Attagene TRANS-FACTORIAL Multi-Species (XSP2) HepG2 Assay for zebrafish Estrogen Receptor (ER2b) (AID 2283823).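 Further: fitted upward as reporter gain over DMSO so potency reflects activation.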 The essentials: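 Transcriptional induction measured as reporter mRNA (RT-PCR, fluorescent capillary electrophoresis) in transiently transfected HepG2 cells after 24 h dosing; DMSO served as negative control and baseline.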

In experiment [2] the test system is zebrafish Androgen Receptor (AR), gene 100005148. The experiment is described as follows: ATG_zfAR_XSP2: Attagene TRANS-FACTORIAL Multi-Species (XSP2) HepG2 Assay for zebrafish Androgen Receptor (AR) (AID 2283825).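 Further: hits raise reporter mRNA above DMSO so AC50 reflects agonist-type gain.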 An outline of the steps:
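After 24 h compound exposure in medium with 3 nM 6-alpha-fluorotestosterone plus 1.5 nM norgestrel, HepG2 cells carrying zebrafish AR–GAL4 reporter constructs were assessed for reporter mRNA gain by RT-PCR and capillary electrophoresis.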

Experiment [3] has as its system frog Estrogen Receptor (ER2), gene 100174814. The experiment can be described thus: ATG_frER2_XSP2: Attagene TRANS-FACTORIAL Multi-Species (XSP2) HepG2 Assay for frog Estrogen Receptor (ER2) (AID 2283828). An outline of the steps:
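Cells were transfected with reporter constructs under GAL4-UAS control, dosed with chemicals for 24 h, then lysed for RNA; the frog ER2-driven reporter mRNA was quantified by capillary electrophoresis of labeled PCR fragments, with activity fitted upward from DMSO.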

Experiment [4] addresses Peroxisome proliferator-activated receptor gamma (Homo sapiens) (UniProt P37231). The experiment is described as follows: ATG_hPPARg_XSP2: Attagene TRANS-FACTORIAL Multi-Species (XSP2) HepG2 Assay for human Peroxisome Proliferator-activated Receptor gamma (PPARg) (AID 2283829).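 Further: actives raise reporter mRNA above DMSO so AC50 reflects PPARg activation.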 The essentials:
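Human HepG2 cells carried transiently transfected Gal4 reporter units and were treated with chemical for 24 h alongside androgen-receptor stimulants (3 nM 6-alpha-fluorotestosterone, 1.5 nM norgestrel). Reporter transcripts were detected by RT-PCR with capillary electrophoresis, analysed in the positive direction against DMSO.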

For experiment [5], the target named is mouse Peroxisome Proliferator-activated Receptor gamma (PPARg), Pparg (gene 19016) (UniProt P37238). The experiment can be described thus: ATG_mPPARg_XSP2: Attagene TRANS-FACTORIAL Multi-Species (XSP2) HepG2 Assay for mouse Peroxisome Proliferator-activated Receptor gamma (PPARg) (AID 2283830).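 Further: hits are gains in reporter mRNA above DMSO so AC50 marks activation.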 An outline of the steps: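 Multiplexed TRANS reporter readout: after 24 h chemical exposure of transfected HepG2 cells (with 3 nM 6-alpha-fluorotestosterone, 1.5 nM norgestrel present), RNA reverse-transcribed, amplified, 6-FAM-labelled and resolved by capillary electrophoresis; mouse PPARg-Gal4 induction scored against DMSO.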

Experiment [6] has as its target zebrafish Thyroid Hormone Receptor alpha (TRa), thraa (gene 30670) (UniProt Q98867). The experiment is described as follows: ATG_zfTRa_XSP2: Attagene TRANS-FACTORIAL Multi-Species (XSP1) HepG2 Assay for zebrafish Thyroid Hormone Receptor alpha (TRa) (AID 2283832).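 Further: actives raise zebrafish TRa-Gal4 reporter transcript above DMSO baseline.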 The essentials:
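Chimeric zebrafish TRa-Gal4 activity read in transfected human HepG2 as GAL4-UAS reporter transcripts, 24 h post-dose, via RT-PCR with labeled primer extension and capillary electrophoresis. Medium also carries 3 nM 6-alpha-fluorotestosterone and 1.5 nM norgestrel; DMSO baseline.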

For experiment [7], the system named is zebrafish Peroxisome Proliferator-activated Receptor gamma (PPARg), gene 557037. The experiment can be described thus: ATG_zfPPARg_XSP2: Attagene TRANS-FACTORIAL Multi-Species (XSP2) HepG2 Assay for zebrafish Peroxisome Proliferator-activated Receptor gamma (PPARg) (AID 2283833).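 Further: actives increase reporter signal over DMSO so AC50 reflects activation.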 The essentials:
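HepG2, transient MRTU transfection, 24 h compound; zfPPARg-GAL4 reporter mRNA by RT-PCR + capillary electrophoresis; gain-of-signal vs DMSO.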

The subject of experiment [8] is turtle Thyroid Hormone Receptor, alpha (TRa), gene 101949057. The experiment is described as follows: ATG_trTRa_XSP2: Attagene TRANS-FACTORIAL Multi-Species (XSP1) HepG2 Assay for turtle Thyroid Hormone Receptor, alpha (TRa) (AID 2283834).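 Further: hits raise reporter mRNA over the DMSO baseline so AC50 marks activators.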 An outline of the steps: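 Multiplexed TRANS reporter assay; HepG2 carrying NR-Gal4 constructs treated 24 h. mRNA of the GAL4-UAS reporter quantified via labelled RT-PCR fragments on a genetic analyzer, vs DMSO negative control.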

The target in experiment [9] is zebrafish Thyroid Hormone Receptor beta (TRb), thrb (gene 30607) (UniProt Q9PVE4). The experiment can be described thus: ATG_zfTRb_XSP2: Attagene TRANS-FACTORIAL Multi-Species (XSP1) HepG2 Assay for zebrafish Thyroid Hormone Receptor beta (TRb) (AID 2283836).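 On AC50: potency for induction of reporter signal above DMSO so agonist direction.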 The essentials: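 Reporter transcripts measured by RT-PCR, 6-FAM labelling, HpaI digestion and capillary electrophoresis after 24 h chemical exposure. Human HepG2 cells carry an exogenous zebrafish TRb-GAL4 chimera; medium included 3 nM 6-alpha-fluorotestosterone plus 1.5 nM norgestrel.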

Experiment [10] concerns the target frog Thyroid hormone Receptor alpha (TRa), thra-a (gene 397942) (UniProt P15204). The experiment can be described thus: ATG_frTRa_XSP2: Attagene TRANS-FACTORIAL Multi-Species (XSP2) HepG2 Assay for frog Thyroid hormone Receptor alpha (TRa) (AID 2283839).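 On AC50: AC50 reflects induction of frog TRa-driven reporter mRNA above DMSO baseline.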 An outline of the steps:
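Chimeric frog TRα-GAL4 activity in human liver cells measures reporter transcript induction 24 h post-dose. Detection uses RT-PCR, HpaI-digested labelled products and fluorescence capillary electrophoresis; DMSO serves as negative control.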

The target in experiment [11] is human Thyroid hormone Receptor beta (TRb), THRB (gene 7068) (UniProt P10828). The experiment is described as follows: ATG_hTRb_XSP2: Attagene TRANS-FACTORIAL Multi-Species (XSP2) HepG2 Assay for human Thyroid hormone Receptor beta (TRb) (AID 2283840).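 Further: actives raise reporter mRNA so potency reflects agonist-like gain of signal.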 An outline of the steps: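 Gain-of-signal reporter transcription, referenced to DMSO, was measured in transiently transfected HepG2 after 24 h exposure; labeled RT-PCR products were resolved by capillary electrophoresis. Assay medium included 3 nM 6-alpha-fluorotestosterone and 1.5 nM norgestrel.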

In experiment [12] the test system is Sodium/Iodide Symporter (NIS), SLC5A5 (gene 6528). The experiment can be described thus: CPHEA_Stoker_NIS_Inhibition_RAIU: CPHEA's Radioactive Iodide Uptake (RAIU) Assay for Sodium/Iodide Symporter (NIS) Inhibition, Stoker and Laws Labs (AID 2283841). An outline of the steps:
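hNIS-HEK293T-EPA cells incubated 2 h at room temperature with compound (0.001–100 uM, 0.5% DMSO) and 329 pM final 125I in HBSS/10 mM HEPES, pH 7.4. Intracellular 125I counted; normalised to DMSO maximal uptake, triplicate, three biological replicates.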

The nature of experiment [13]: ATG_M_61_XSP2: Attagene TRANS-FACTORIAL Multi-Species (XSP2) HepG2 Assay for M61 Transcription Factor (Internal Marker) (AID 2283835; active means hit-call score of the fitted dose curve at least 0.9, where 1 is the maximum; inactive means score below 0.9;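 further: reporter mRNA of an internal background marker read by RT-PCR and capillary electrophoresis; active means a rise in signal above the DMSO baseline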). An outline of the steps:
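Transient MRTU transfection of human HepG2; 24 h chemical dosing with 3 nM 6-alpha-fluorotestosterone + 1.5 nM norgestrel added for AR stimulation. RNA isolated, RT, PCR, FAM-labelled, HpaI cut, CE read. Positive direction vs DMSO.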

A short description of experiment [14]: CEETOX_H295R_11DCORT_noMTC: CeeTox H295R High-throughput Steroidogenesis Assay for 11-Deoxycortisol (11DCORT), maximum tolerated concentration (MTC) filtered results only (AID 2283911; active means hit-call score of the fitted dose curve at least 0.9, where 1 is the maximum; inactive means score below 0.9). The following applies: actives raise or lower the signal. An outline of the steps:
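Forskolin-primed (10 uM, 48 h) H295R adrenal cells are dosed for 48 h at 0.1% DMSO; medium 11-deoxycortisol is quantified by LC-MS/MS against a 7-point standard curve, with activity fitted in both directions versus DMSO.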

The nature of experiment [15]: CEETOX_H295R_OHPREG_noMTC: CeeTox H295R High-throughput Steroidogenesis Assay for OH-Pregnenolone (OHPREG), maximum tolerated concentration (MTC) filtered results only (AID 2283912; active means hit-call score of the fitted dose curve at least 0.9, where 1 is the maximum; inactive means score below 0.9). The settings on record: actives raise or lower the signal. An outline of the steps: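 H295R; 10 uM forskolin 48 h pre-stim; test cpd in DMSO (0.1% final) 48 h; media MTBE-extracted, HPLC-MS/MS for OH-pregnenolone; bidirectional fit vs DMSO; no MTC (MTT) filtering.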

The nature of experiment [16]: CEETOX_H295R_OHPROG_noMTC: CeeTox H295R High-throughput Steroidogenesis Assay for OH-Progesterone (OHPROG), maximum tolerated concentration (MTC) filtered results only (AID 2283914; active means hit-call score of the fitted dose curve at least 0.9, where 1 is the maximum; inactive means score below 0.9). The settings on record: actives raise or lower the signal. The essentials:
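Medium hormone measured by reverse-phase C18 HPLC with positive electrospray MS/MS after MTBE liquid-liquid extraction. Cells had 48 h forskolin (10 uM) prestimulation, then 48 h chemical dosing. Gain or loss of signal fitted relative to DMSO baseline.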

The test system of experiment [17] is frog Androgen Receptor (AR), gene 399456. The experiment is described as follows: ATG_frAR_XSP2: Attagene TRANS-FACTORIAL Multi-Species (XSP2) HepG2 Assay for frog Androgen Receptor (AR) (AID 2283824).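 Further: reporter mRNA from GAL4-UAS units driven by Xenopus AR-Gal4 chimera; actives raise reporter signal above DMSO so AC50 reflects agonist-like induction.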 An outline of the steps:
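Reporter transcript induction, read by RT-PCR with fluorescent capillary electrophoresis, in human liver HepG2 cells carrying an exogenous Xenopus AR-Gal4 fusion and GAL4-driven reporters; chemical exposure 24 hours, activity scored upward against DMSO controls.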

The target in experiment [18] is Nuclear receptor subfamily 1 group I member 2 (Mus musculus) (UniProt O54915). The experiment can be described thus: ATG_mPXR_XSP2: Attagene TRANS-FACTORIAL Multi-Species (XSP1) HepG2 Assay for mouse Pregnane X Receptor (PXR) (AID 2283831). An outline of the steps:
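Fluorescence signals from capillary electrophoresis of RT-PCR-amplified reporter mRNA give the readout, gain-of-signal versus DMSO. Transfected HepG2 cells, 24 h dosing, medium contained 3 nM 6-alpha-fluorotestosterone and 1.5 nM norgestrel.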

The nature of experiment [19]: ATG_XTT_Cytotoxicity_XSP2: Cytotoxicity Assessment in the Attagene TRANS-FACTORIAL Multi-Species (XSP2) HepG2 Assay (AID 2283837). An outline of the steps:
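XTT-based cell number read-out in human HepG2 liver cells carrying transfected reporter units, measured 24 h after chemical dosing. Activity is signal loss versus DMSO baseline.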

Experiment [20] addresses human Thyroid hormone Receptor alpha (TRa), THRA (gene 7067) (UniProt P10827). The experiment can be described thus: ATG_hTRa_XSP2: Attagene TRANS-FACTORIAL Multi-Species (XSP2) HepG2 Assay for human Thyroid hormone Receptor alpha (TRa) (AID 2283838). An outline of the steps:
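Reporter transcripts were read by RT-PCR with fluorescent primer extension, HpaI digestion and capillary electrophoresis. These came from HepG2 cells carrying multiplexed TRa-Gal4 TRANS constructs, harvested 24 hours after dosing. The medium also held 6-alpha-fluorotestosterone (3 nM) and norgestrel (1.5 nM), and increases were fitted against DMSO.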

Chain of mouse Peroxisome Proliferator-activated Receptor gamma (PPARg), Pparg (gene 19016) (P37238 whole entry, looked up, the tested form may be a part): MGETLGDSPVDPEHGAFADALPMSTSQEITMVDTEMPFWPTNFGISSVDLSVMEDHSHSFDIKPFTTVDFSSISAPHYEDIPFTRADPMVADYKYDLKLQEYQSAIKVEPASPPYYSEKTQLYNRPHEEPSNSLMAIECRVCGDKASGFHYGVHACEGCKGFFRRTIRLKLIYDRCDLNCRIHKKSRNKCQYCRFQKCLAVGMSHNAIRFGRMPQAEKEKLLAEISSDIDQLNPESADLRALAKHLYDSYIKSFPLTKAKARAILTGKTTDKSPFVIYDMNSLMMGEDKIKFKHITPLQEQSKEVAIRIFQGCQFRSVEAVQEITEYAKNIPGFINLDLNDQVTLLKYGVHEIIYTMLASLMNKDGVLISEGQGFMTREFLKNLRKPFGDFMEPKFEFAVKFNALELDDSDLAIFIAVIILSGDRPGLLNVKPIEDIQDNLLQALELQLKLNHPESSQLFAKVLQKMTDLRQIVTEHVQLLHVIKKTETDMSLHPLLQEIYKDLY
Chain of frog Thyroid hormone Receptor alpha (TRa), thra-a (gene 397942) (P15204 whole entry, looked up, the tested form may be a part): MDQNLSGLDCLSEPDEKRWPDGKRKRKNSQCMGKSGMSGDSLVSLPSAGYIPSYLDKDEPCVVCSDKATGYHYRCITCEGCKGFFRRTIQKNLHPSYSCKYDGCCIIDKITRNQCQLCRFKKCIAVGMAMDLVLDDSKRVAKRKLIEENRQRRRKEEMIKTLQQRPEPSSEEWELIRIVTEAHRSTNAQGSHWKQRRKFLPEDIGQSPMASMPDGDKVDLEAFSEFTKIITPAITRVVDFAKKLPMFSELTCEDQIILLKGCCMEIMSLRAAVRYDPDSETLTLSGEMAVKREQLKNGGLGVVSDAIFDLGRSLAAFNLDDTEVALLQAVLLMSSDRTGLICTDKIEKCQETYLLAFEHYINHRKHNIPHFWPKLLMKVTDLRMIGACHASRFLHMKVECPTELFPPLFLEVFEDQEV
Chain of zebrafish Thyroid Hormone Receptor beta (TRb), thrb (gene 30607) (Q9PVE4 whole entry, looked up, the tested form may be a part): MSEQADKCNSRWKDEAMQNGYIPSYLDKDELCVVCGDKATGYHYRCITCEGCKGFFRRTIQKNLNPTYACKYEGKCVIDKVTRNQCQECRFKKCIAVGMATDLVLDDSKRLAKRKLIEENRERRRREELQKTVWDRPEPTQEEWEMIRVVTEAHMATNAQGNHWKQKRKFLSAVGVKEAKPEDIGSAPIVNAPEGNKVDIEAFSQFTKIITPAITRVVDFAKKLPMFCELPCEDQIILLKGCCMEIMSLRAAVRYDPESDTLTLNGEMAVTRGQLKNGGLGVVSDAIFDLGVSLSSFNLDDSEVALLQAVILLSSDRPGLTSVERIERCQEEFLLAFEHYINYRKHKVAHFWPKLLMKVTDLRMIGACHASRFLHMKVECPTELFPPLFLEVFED
Chain of zebrafish Thyroid Hormone Receptor alpha (TRa), thraa (gene 30670) (Q98867 whole entry, looked up, the tested form may be a part): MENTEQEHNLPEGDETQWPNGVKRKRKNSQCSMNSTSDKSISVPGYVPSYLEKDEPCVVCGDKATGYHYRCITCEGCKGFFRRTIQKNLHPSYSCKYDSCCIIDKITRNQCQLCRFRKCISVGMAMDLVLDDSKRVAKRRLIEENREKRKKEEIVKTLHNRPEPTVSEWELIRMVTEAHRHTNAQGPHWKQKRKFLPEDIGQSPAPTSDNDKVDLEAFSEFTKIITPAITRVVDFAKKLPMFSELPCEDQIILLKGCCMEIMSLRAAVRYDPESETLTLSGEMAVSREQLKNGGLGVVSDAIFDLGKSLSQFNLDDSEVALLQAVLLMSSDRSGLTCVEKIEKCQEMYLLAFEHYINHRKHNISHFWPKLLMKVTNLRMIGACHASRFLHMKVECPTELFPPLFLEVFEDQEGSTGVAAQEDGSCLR
Chain of human Thyroid hormone Receptor beta (TRb), THRB (gene 7068) (P10828 whole entry, looked up): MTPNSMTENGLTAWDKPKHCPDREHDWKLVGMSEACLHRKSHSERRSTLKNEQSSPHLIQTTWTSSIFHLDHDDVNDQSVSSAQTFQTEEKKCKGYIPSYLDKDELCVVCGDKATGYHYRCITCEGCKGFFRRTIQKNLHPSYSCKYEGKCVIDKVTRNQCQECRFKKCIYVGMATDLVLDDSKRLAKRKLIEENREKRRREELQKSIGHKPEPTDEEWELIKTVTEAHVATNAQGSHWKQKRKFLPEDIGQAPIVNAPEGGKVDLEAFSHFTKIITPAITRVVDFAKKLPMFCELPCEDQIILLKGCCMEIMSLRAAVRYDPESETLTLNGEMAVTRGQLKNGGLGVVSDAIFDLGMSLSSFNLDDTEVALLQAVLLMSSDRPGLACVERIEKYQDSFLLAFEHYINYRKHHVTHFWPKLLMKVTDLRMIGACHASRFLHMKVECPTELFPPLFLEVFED
Chain of human Thyroid hormone Receptor alpha (TRa), THRA (gene 7067) (P10827 whole entry, looked up, the tested form may be a part): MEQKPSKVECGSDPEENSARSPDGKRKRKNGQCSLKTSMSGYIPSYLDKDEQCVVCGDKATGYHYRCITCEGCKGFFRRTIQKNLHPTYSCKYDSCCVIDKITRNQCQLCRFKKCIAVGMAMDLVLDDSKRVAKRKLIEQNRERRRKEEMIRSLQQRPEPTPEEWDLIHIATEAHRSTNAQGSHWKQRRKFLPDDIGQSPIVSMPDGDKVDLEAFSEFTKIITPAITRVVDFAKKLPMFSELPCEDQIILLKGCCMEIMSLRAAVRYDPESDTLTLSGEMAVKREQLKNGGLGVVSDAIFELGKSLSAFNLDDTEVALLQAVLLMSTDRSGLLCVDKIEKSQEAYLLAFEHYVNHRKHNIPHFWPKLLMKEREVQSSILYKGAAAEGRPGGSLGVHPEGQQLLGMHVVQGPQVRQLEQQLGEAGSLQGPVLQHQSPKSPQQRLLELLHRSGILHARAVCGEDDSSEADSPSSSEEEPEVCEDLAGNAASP
Chain of Nuclear receptor subfamily 1 group I member 2 (Mus musculus) (O54915 whole entry, looked up): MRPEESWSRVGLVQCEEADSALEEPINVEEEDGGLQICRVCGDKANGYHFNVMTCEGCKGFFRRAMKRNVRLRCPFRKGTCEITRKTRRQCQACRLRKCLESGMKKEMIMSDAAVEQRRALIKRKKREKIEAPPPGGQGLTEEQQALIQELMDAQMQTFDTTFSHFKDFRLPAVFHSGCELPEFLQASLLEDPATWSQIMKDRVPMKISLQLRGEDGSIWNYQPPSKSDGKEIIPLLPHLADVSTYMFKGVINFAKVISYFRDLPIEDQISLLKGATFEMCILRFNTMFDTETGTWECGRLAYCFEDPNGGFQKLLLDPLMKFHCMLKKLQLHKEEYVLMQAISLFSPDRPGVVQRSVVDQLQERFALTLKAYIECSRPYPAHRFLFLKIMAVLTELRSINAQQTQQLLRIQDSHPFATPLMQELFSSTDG
Chain of Peroxisome proliferator-activated receptor gamma (Homo sapiens) (P37231 whole entry, looked up, the tested form may be a part): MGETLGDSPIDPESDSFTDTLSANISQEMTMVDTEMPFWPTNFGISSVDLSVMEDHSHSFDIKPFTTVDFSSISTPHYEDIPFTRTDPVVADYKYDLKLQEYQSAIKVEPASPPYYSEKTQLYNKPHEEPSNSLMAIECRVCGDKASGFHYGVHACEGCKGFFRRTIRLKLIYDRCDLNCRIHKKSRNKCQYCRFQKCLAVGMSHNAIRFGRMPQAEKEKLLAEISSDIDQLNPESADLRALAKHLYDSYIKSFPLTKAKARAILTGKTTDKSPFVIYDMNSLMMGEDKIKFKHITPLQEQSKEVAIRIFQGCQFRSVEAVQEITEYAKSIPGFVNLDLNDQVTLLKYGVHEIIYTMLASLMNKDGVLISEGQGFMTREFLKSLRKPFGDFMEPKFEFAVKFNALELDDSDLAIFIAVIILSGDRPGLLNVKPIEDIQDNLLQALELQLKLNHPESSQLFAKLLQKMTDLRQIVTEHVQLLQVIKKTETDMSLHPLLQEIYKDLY

For the compound `CN(C)C(=N)N=C(N)N`, the compound was classed as inactive in experiment [1], in experiment [2], in experiment [3], in experiment [4], in experiment [5] and in [6]. Further, the outcome in [7], in [8], in [9], in [10] and in experiment [11] was inactive.

Broadly, the AC50 is the midpoint of the concentration-response curve, whichever way the signal moves. Turning to `CSc1nc(NC2CC2)nc(NC(C)(C)C)n1`, the half-maximal activity concentration (AC50) in experiment [12] is 10 µM (active).

Turning to `CCCCCCCCCCCCCOS(=O)(=O)O`, the result in experiment [12] was inactive.

Turning to `CN(CCOc1ccc(CC2SC(=O)NC2=O)cc1)c1ccccn1` (stereo not given), the outcome in [3], in [7], in [13], in experiment [9] and in [10] was inactive.

`CCN(CC)c1ccc2c(-c3ccccc3C(=O)O)c3ccc(=[N+](CC)CC)cc-3oc2c1`: the outcome in [12] was inactive.

As for `Cc1ccc(O)c(C(C)(C)C)c1`, the outcome in [12] was inactive.

Consider `COc1cc(C(C)(C)C)c(O)c(C(C)(C)C)c1`, for which, in [12], the result was inactive.

Consider `CCN(CC)CCOC(=O)c1ccc(N)cc1`, for which the outcome in experiment [12] was inactive.

`CC1CC(OC(=O)c2ccccc2O)CC(C)(C)C1` (stereo not given): the outcome in experiment [14], in [15] and in experiment [16] was inactive.

As for `Cc1ccc(S)cc1`, in experiment [12], the outcome was inactive.

Take `O=c1cc(-c2ccccc2)oc2cc(O)cc(O)c12`: the half-maximal activity concentration (AC50) in experiment [1] was 14.2 µM (active) and 5.28 µM (active); in [17], 1.19 µM (active); in experiment [3], 4.67 µM (active) and 2.26 µM (active); in experiment [5] it was 7.92 µM (active) and 1.57 µM (active); in experiment [18] it was 12.3 µM (active) and 25.9 µM (active); in experiment [9], 100 µM (active). For the same compound, the AC50 is 10.9 µM (active) and 7.51 µM (active) in experiment [20]; 26.2 µM (active) and 1.8 µM (active) in experiment [10]; 100 µM (active) in experiment [11]. In addition, the outcome in experiment [17], in [6], in experiment [7], in [8], in experiment [13] and in [9] was inactive. Moreover, the compound was classed as inactive in [19], in [11] and in [12].

On to `CC(C)C[C@H]1C(=O)N2CCC[C@H]2[C@]2(O)O[C@](NC(=O)[C@@H]3C=C4c5cccc6[nH]c(Br)c(c56)C[C@H]4N(C)C3)(C(C)C)C(=O)N12`, for which, in experiment [12], the outcome was inactive.
